Source: the supplement of paper PMC10849652
The full data set covers some 8,800 targets. This sample favours those with a hit. About 0.5% of all pairs of compound and target were hits.

Compound: CNc1nc(-c2ccc3c(N)n[nH]c3c2)cc(N2C[C@@H](C(=O)NC3CCCCC3)CC[C@H]2C)n1
Assay: log2 fold change, soluble protein after heating vs DMSO (PISA); higher = thermal stabilisation; K562 lysate, 10 uM; active = over 0.2 and 3.5 SD of the protein, either way, in both replicates (recomputed)
Method in brief: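 K562 pellets were dounce-homogenised in PBS pH 7.4 containing 1 mM MgCl2, and the crude extract, at 1 mg/mL protein, was exposed to 10 μM compound for 30 min. Aliquots were heated for 3 min across 48°C-58°C, pooled, brought to 0.5% NP-40 at 4°C and spun at 21,000xg for 90 min, with the supernatant taken as soluble protein. TMTpro 16plex LC-MS/MS with equalised channel sums quantified that protein. Values are log-two fold changes in thermal stability relative to solvent controls, taken from duplicates.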

Sequence of UniProt Q12981 (Q12981 whole entry, looked up): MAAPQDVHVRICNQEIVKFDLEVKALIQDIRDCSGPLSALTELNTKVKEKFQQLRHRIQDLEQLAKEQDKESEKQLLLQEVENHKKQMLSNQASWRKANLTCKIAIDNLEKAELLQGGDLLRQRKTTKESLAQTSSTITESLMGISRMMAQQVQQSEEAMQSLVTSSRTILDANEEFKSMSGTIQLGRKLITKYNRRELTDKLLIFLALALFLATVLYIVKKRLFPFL
Sequence of UniProt Q99700 (Q99700 whole entry, looked up): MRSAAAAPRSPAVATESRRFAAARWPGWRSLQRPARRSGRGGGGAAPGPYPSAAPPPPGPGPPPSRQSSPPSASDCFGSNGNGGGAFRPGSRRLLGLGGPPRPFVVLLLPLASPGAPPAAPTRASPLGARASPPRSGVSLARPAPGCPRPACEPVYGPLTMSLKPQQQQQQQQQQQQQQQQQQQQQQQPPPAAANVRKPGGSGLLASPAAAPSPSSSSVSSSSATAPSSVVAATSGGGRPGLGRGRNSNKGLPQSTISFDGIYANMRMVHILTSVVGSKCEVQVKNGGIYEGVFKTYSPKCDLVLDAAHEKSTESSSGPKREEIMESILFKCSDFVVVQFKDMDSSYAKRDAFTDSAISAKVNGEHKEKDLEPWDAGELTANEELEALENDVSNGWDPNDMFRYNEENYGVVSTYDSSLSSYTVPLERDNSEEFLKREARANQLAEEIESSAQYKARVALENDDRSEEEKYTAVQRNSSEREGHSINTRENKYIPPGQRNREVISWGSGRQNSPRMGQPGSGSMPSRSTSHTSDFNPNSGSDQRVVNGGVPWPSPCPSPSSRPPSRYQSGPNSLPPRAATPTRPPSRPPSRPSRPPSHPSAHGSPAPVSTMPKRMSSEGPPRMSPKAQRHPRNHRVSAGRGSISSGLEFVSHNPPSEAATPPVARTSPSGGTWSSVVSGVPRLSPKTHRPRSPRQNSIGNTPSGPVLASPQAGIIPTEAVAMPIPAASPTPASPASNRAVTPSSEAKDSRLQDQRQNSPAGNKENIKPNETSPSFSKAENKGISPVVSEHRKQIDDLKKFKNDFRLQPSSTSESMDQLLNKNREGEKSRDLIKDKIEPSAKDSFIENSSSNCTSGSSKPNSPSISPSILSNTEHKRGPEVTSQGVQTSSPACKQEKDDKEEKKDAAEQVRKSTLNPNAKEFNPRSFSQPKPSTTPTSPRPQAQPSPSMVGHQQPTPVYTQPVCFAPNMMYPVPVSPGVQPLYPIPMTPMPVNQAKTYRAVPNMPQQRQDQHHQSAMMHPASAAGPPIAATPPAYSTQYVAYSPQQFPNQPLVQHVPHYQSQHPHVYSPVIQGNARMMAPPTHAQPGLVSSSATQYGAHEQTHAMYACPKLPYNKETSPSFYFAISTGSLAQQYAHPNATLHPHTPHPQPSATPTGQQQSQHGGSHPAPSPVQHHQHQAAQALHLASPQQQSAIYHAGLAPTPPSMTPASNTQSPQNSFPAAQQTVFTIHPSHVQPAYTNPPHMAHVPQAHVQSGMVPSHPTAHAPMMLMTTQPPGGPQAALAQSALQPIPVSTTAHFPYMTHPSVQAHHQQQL
Sequence of UniProt Q9Y2V0 (Q9Y2V0 whole entry, looked up): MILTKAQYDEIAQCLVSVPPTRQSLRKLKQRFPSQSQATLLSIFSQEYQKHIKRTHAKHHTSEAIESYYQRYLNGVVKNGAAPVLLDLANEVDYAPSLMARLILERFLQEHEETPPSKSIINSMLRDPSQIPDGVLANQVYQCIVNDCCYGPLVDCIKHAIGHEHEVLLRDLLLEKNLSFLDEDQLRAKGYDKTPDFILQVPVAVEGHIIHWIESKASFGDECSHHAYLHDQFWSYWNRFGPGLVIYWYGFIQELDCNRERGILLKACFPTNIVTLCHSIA
Sequence of UniProt Q5T9A4 (Q5T9A4 whole entry, looked up): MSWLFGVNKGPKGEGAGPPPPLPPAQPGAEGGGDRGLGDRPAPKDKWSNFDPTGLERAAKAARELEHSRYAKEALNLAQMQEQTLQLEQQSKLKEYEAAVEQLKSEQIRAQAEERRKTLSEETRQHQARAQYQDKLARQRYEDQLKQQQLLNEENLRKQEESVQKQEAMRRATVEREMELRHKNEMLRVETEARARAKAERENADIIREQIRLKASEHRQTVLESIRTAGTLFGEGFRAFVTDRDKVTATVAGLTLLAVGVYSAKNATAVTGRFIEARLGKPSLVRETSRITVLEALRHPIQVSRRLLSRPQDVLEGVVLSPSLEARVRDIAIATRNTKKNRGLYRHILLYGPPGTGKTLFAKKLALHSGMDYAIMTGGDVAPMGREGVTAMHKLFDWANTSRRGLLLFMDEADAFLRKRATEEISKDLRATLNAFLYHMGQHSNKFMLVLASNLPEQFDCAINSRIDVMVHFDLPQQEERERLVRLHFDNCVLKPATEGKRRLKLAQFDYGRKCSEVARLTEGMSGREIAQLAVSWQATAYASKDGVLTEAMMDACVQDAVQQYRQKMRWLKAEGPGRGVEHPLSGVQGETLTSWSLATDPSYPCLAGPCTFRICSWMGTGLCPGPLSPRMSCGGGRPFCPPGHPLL
Sequence of UniProt P15056 (P15056 whole entry, looked up): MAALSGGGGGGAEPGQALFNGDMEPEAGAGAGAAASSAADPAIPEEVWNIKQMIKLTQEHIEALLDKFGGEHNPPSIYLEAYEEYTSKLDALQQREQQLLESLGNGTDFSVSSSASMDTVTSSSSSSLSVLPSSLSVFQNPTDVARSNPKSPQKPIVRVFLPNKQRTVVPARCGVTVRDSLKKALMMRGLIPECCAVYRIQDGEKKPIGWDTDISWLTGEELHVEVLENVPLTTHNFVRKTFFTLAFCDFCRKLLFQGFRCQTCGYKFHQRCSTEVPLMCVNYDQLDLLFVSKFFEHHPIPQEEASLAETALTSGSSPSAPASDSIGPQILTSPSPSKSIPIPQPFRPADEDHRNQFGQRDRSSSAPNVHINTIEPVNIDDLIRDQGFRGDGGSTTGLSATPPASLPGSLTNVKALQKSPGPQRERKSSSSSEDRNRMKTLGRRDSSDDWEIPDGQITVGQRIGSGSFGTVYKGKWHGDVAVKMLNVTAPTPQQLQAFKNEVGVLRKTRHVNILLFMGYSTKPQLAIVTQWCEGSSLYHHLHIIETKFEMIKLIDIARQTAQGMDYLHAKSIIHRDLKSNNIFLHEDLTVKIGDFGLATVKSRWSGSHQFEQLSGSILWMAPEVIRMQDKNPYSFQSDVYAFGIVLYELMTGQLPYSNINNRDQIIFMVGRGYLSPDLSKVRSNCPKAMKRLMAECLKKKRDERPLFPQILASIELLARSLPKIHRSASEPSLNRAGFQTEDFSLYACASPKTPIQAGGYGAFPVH
Sequence of UniProt Q8N5S9 (Q8N5S9 whole entry, looked up): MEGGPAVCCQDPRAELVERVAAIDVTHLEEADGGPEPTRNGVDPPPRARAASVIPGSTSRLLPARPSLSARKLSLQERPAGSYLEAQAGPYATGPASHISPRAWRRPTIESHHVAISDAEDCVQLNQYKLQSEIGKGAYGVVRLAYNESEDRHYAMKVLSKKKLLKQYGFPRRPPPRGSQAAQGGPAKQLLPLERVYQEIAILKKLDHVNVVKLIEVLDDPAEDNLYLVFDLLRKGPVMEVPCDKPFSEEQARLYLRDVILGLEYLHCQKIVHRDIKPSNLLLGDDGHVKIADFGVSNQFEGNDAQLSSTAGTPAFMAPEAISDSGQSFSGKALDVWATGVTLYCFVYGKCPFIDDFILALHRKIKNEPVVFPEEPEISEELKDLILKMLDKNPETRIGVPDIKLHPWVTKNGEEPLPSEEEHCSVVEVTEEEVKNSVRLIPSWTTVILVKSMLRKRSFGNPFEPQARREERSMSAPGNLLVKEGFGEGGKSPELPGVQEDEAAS
Sequence of UniProt O95352 (O95352 whole entry, looked up): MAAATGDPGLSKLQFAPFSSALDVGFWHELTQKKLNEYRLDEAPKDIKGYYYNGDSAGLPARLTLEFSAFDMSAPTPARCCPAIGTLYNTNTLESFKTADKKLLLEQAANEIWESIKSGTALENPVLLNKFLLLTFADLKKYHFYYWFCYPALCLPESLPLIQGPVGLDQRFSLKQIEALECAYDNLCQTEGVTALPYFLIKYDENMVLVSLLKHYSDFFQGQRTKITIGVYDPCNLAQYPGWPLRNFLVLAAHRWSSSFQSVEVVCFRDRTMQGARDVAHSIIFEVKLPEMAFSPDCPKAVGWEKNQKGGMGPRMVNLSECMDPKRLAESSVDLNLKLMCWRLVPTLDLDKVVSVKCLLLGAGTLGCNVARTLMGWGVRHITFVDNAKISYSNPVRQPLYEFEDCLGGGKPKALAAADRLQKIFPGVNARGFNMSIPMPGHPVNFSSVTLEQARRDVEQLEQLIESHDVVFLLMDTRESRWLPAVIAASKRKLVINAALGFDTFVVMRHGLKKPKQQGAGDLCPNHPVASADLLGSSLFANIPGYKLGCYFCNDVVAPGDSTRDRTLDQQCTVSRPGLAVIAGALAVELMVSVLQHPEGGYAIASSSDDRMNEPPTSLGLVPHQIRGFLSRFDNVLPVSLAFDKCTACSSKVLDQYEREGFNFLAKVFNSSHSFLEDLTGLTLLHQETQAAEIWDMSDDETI
Sequence of UniProt P20248 (P20248 whole entry, looked up): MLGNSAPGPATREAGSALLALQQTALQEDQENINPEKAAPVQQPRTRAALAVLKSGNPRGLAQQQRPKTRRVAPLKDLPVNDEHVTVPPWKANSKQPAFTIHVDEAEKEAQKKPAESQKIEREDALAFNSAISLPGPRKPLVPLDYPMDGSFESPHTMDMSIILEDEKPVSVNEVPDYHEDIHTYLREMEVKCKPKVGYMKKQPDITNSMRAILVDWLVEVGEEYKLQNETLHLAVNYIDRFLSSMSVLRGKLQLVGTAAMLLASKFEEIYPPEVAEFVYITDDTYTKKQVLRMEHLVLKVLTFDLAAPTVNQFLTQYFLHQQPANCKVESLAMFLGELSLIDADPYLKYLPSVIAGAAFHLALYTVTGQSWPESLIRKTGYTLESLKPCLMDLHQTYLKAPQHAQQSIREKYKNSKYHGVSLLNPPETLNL

log2 fold change, inactive:
CARD9 (UniProt Q9H257) 0.038
ATG13 isoform 2 (UniProt O75143) 0.026
CCDC25 (UniProt Q86WR0) 0.075
CCPG1 isoform 5 (UniProt Q9ULG6) -0.02
BRAF (UniProt P15056) -0.016
CALB2 (UniProt P22676) 0.034
CES2 isoform 4 (UniProt O00748) 0.219
CCDC47 (UniProt Q96A33) -0.028
CCNB2 (UniProt O95067) 0
ATP2B4 (UniProt P23634) 0.001
CDKN1C (UniProt P49918) -0.067
ATAD3B (UniProt Q5T9A4) 0.039
CEP76 (UniProt Q8TAP6) -0.023
CDK13 (UniProt Q14004) -0.184
C2CD5 isoform 3 (UniProt Q86YS7) 0.01
CDAN1 (UniProt Q8IWY9) 0.017
ATRIP (UniProt Q8WXE1) -0.141
CAMK2G isoform 8 (UniProt Q13555) 0.034
CDC16 (UniProt Q13042) -0.097
CDC7 (UniProt O00311) 0.042
BNIP1 (UniProt Q12981) -0.014
CAD (UniProt P27708) -0.008
CFDP1 (UniProt Q9UEE9) -0.051
C15orf41 (UniProt Q9Y2V0) 0.002
CDC123 (UniProt O75794) -0.03
BMS1 (UniProt Q14692) 0.007
CCNA2 (UniProt P20248) -0.017
ATE1 isoform 2 (UniProt O95260) 0.038
BPHL (UniProt Q86WA6) -0.137
ATR (UniProt Q13535) -0.001
BORCS5 (UniProt Q969J3) 0.032
CCNYL1 (UniProt Q8N7R7) 0.055
CBFA2T3 (UniProt O75081) 0.051
ATG7 (UniProt O95352) -0.04
CAMKK2 (UniProt Q96RR4) -0.113
C19orf54 (UniProt Q5BKX5) 0.023
ATXN2 (UniProt Q99700) 0.001
CASP3 (UniProt P42574) 0.064
CAMKK1 isoform 2 (UniProt Q8N5S9) -0.118
